Shown are actives, neighbours in structure and some others; about 9.2% of the full set was active somewhere.
NPC1 promoter act: qHTS Assay for NPC1 Promoter Activators. Potency, µM (titrated, usually from 9.22 µM), for the others: top-dose activation, actives largely listed as activators. AID 485313, 2010. hit rate 2.4% among 320,000. Huh7 NPC1 promoter luciferase reporter, 24 h; further: % of control where 0% means no effect; nearly all actives have a fitted effect of over 60% in size
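Stable NPC1-promoter luciferase Huh7 line; cpd (DMSO) 24 h, 37 °C, 5% CO2; Amplite luciferase reagent 10 min RT; luminescence readout. qHTS format.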
FLuc counter: qHTS profiling assay for firefly luciferase inhibitor/activator using purifed enzyme and Km concentrations of substrates (counterscreen for miR-21 project). purified FLuc, Km substrates, luminescence inhibition. Potency, µM (highest dose often 57.5 µM), inactives show top-dose activity change, negative = inhibition, most hits filed as inhibitors. hit rate 6.9% among 360,000;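 further: plate controls were vehicle for no effect and reference inhibitor for full effect; nearly all actives have a fitted effect of over 55% in size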
Target sequence (P08659 whole entry, looked up): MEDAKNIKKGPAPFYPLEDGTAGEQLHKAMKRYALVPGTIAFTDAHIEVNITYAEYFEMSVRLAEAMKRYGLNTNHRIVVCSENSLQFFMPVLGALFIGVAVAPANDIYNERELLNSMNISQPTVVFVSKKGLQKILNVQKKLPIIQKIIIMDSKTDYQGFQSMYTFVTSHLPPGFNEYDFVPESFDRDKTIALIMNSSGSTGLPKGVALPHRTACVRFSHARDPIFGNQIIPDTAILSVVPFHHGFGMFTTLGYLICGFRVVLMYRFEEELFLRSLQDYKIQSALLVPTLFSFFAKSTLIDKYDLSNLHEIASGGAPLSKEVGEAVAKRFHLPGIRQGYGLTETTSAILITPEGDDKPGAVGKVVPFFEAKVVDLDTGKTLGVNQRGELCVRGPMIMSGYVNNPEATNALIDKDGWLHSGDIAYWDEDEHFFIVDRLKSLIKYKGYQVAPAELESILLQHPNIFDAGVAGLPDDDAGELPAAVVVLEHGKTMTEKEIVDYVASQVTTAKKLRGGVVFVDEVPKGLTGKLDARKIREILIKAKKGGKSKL
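Purified P. pyralis luciferase (10nM final) with 10uM D-luciferin and 10uM ATP (Km levels) in 50mM Tris acetate pH 7.5, 10mM Mg acetate, 0.01% Tween-20, 0.05% BSA; qHTS 6-point titration, ~60 µM downward; luminescence read.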
Rab9 prom act: qHTS Assay for Rab9 Promoter Activators; hit rate 2.8% among 320,000; Huh7 Rab9 promoter-luciferase reporter, luminescence, 24 h; Potency, µM (highest dose often 9.22 µM), without a hit: top-dose activation, negative = inhibition, most hits filed as activators; further: % of control where 0% means no effect; nearly all actives have a fitted effect of over 60% in size
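Cell-based reporter: Huh7 stable for Rab9 promoter-driven luciferase, plated in reduced-serum medium with 10% FBS at 1500 cells/well, compound-treated 24 h at 37 °C, luminescence read after 10 min reagent.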
ELG1 repair inh: qHTS screen for small molecules that inhibit ELG1-dependent DNA repair in human embryonic kidney (HEK293T) cells expressing luciferase-tagged ELG1 | hit rate 2.3% among 330,000 | AID 504467, 2011 | Potency, µM (series often up to 46.1 µM), for inactives: at the top dose activity change, negative = inhibition, usual class: inhibitors | HEK293T ELG1-luciferase reporter, luminescence, 16 h; DNA damage induced by 5-fluorouridine; further: on the % scale 0 is the no-effect control and ±100 the full control effect; nearly all actives have a fitted effect of over 55% in size
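In this reporter screen, reduction of luminescence relative to DMSO vehicle indicated activity. Compounds and 5-fluorouridine were added together to 2,000 cells per well, incubated for 16 hr at 37 °C, then developed with ONE-Glo.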
SMN2 splice up: qHTS Assay for Enhancers of SMN2 Splice Variant Expression; HEK293 SMN2-luciferase splicing reporter, luminescence, 30-36 h; Potency, µM (doses to about 46.1 µM), inactives show at the top dose activity change, positive = activation, hits mostly activators; hit rate 2.8% among 210,000; AID 1458, 2008; further: % of control where 0% means no effect; nearly all actives have a fitted effect of over 55% in size
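HEK293 cells carry an SMN2 […]–luciferase reporter in which exon 7 inclusion puts luciferase in frame. Cells were plated 10-12 h before compound addition, then incubated 30-36 h at 37C. ONE-Glo luminescence was read; sodium butyrate at 4.5 mM final served as control.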
ELG1 genotox: qHTS screen for small molecules that induce genotoxicity in human embryonic kidney (HEK293T) cells expressing luciferase-tagged ELG1; hit rate 1.3% among 330,000; AID 504466, 2011; HEK293T ELG1-luciferase reporter, luminescence, 16 h; Potency, µM (titrated, usually from 46 µM), for the others: at the highest dose activity change, positive = activation, actives largely listed as activators; further: % of control where 0% means no effect; nearly all actives have a fitted effect of over 60% in size
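HEK293T cells expressing luciferase-tagged ELG1 were exposed to compound or DMSO vehicle for 16 hr at 37 °C and 5% CO2. Luciferase activity was then measured with ONE-Glo after 30 min at room temperature.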
An asterisk follows results filed as active; u = inconclusive; x = not tested or not shown; [ ] = remark or other dose. The call rests on the fitted dose curve; in most records, active means well fitted curve in the direction sought with a large enough effect; inconclusive means small, poorly fitted or top-dose-only effect, or another doubt; inactive means no such curve, though single readings can be large; an effect the other way counts as inactive or inconclusive. Potency means the concentration at half of the fitted maximal effect.

SMILES	NPC1 promoter act	FLuc counter	Rab9 prom act	ELG1 repair inh	SMN2 splice up	ELG1 genotox
Cc1nc2ccc(NC(=O)C3COc4ccccc4O3)cc2s1 (configuration not stated)	u	12µM*	u	u	x	u
Clc1ccc2sc(C3CCNCC3)nc2c1	u	23.9µM*	u	u	x	u
COc1ccc(N2C(=O)CS(=O)C(c3ccccc3)C2=O)cc1 (configuration not stated)	12.4%	23.9µM*	12.2%	15.3%	4.2%	13.9%
O=C1C2C3CCC(C3)C2C(=O)N1c1ccc(OS(=O)(=O)c2ccccc2)cc1 (configuration not stated)	3.55µM*	12µM*	1.12µM*	u	-27.2%	u
N#CSCSC#N	x	x	x	x	-97.8%	x
CC(=O)Nc1ccc(S(=O)(=O)N2CCSC2c2ccc(C)cc2)cc1 (configuration not stated)	2.1%	0.8%	3.8%	16.4µM*	-57.8%	-18.5%
COc1cc2c(cc1OC)C(C(=O)N1CCC3(CC1)OCCO3)C(c1ccccc1F)N(C)C2=O (configuration not stated)	-3.5%	2.3%	12.2%	18.4µM*	9.2%	-8.4%
O=C(CSc1ncnc2c1nnn2-c1ccc(F)cc1)NCC1CCCO1 (configuration not stated)	-3.0%	13.5µM*	3.9%	u	-20.9%	1.3%
Nc1c(C(=O)NCCCc2ccccc2)c2nc3ccccc3nc2n1Cc1cccs1	-0.6%	0.0%	-1.4%	14.6µM*	22.0%	-12.6%
S=C(S)N1CCCC1	3.8%[46.1 µM]	0.2%	-0.3%[46.1 µM]	16.7%	u	-2.5%
COC(=O)C(O)(c1ccc(NC(=O)NC2CCCCC2)cc1)C(F)(F)F (configuration not stated)	u	12µM*	u	u	u	u
Cc1cc[c]([Sb]2[O]C([C@H](O)[C@H](O)C(=O)O)[C@@H](CO)[O]2)cc1 (some centres not stated)	x	x	x	x	3.5%[9.22 µM]	x
CC1CC(OP(O)(=S)c2ccc(N(C)C)cc2NC(=O)c2cccs2)CC(C)(C)C1 (configuration not stated)	-2.8%	10.7µM*	-24.9%	-14.5%	42.8%	-7.3%
CCN(CC)c1ccc(/C=C/[N+](=O)[O-])cc1	-5.9%	19µM*	-2.8%	u	14.0%	u
O=C(O)CCn1cc(C=C2C(=O)NC(=S)NC2=O)c(-c2ccccc2)n1	2.9%	23.9µM*	5.4%	9.7%	10.6%	2.1%
CN(C)c1ccc(C(=O)N/N=C/C23CC[C@@H](O)CC2(O)CC[C@@H]2[C@@H]3CCC3(C)C(C4=CC(=O)OC4)CCC23O)cc1 (some centres not stated)	-11.6%	4.2%	-33.6%	8.2µM*	x	-15.3%
O=C(O)c1cccc(N=Nc2c(O)[nH]c(=O)[nH]c2=O)c1	-3.8%	15.1µM*	26.7%	-2.1%	x	-1.8%
CSc1cccc(CNC(=O)C2CCC(=O)N(Cc3cccc(C(F)(F)F)c3)C2)c1 (configuration not stated)	u	16.9µM*	u	u	x	u
CCCCCn1c(N)c(C(=O)NCc2cccs2)c2nc3ccccc3nc21	-7.4%	1.7%	8.4%	u	-11.7%	0.4%
Cc1cc(NC(=O)c2noc3c2CCCCC3)no1	u	15.1µM*	u	u	u	u
O=c1[nH]c(O)c(N=Nc2ccc([N+](=O)[O-])cc2)c(=O)[nH]1	4.1%	u	23.6%	u	-2.1%	4.4%
Cc1cc(NC(=O)CCl)on1	-6.1%	-1.9%	2.1%	-19.1%	26.6%	7.3%
O=C(c1ccccc1)c1ccc(N=Nc2c(O)[nH]c(=O)[nH]c2=O)cc1	-9.0%	0.9%	u	18.1%	3.3%	12.2%
O=C(c1ccc(CNS(=O)(=O)c2ccc(Br)cc2)cc1)N1CCC2(CC1)OCCO2	-3.0%	6.3%	-5.8%	u	-31.9%	-4.7%
CCOc1ccc(N2C(=O)NC(=O)/C(=C\c3ccc(N4CCOCC4)cc3C)C2=O)cc1	0.1%	u	2.2%	u	-5.5%	3.5%
SMILES	NPC1 promoter act	FLuc counter	Rab9 prom act	ELG1 repair inh	SMN2 splice up	ELG1 genotox
Cc1ccc(-c2cc(NC(=O)c3ccccc3)on2)cc1	u	2.39µM*	2.24µM*	u	x	u
CCN(CC)c1ccccc1	10.4%	-1.3%	-0.1%	18.1%	-9.7%	1.6%
COc1ccc(CCNC(=O)c2c(N)n(CCN3CCOCC3)c3nc4ccccc4nc23)cc1OC	0.4%	-8.0%	0.6%	16.4µM*	-13.3%	-2.7%
CCCCn1c(N)c(C(=O)NCc2cccs2)c2nc3ccccc3nc21	-1.8%	3.4%	-9.7%	23.1µM*	-9.8%	-3.1%
Oc1ccc(Cl)cc1Cl	x	x	x	x	1.7%	x
C#CCN1C(=O)S/C(=C\c2ccc(N3CCOCC3)cc2C)C1=O	u	2.39µM*	2.82µM*	u	22.2%	u
COc1ccc(CNC(=O)c2ccc(C(C)C)cc2)cc1	3.55µM*	9.53µM*	2.24µM*	u	12.6µM*	u
O=C(Cc1ccccc1)OCC(=O)c1ccc(F)cc1	x	x	x	u	x	1.6%
CN(C)CCC(C#N)(c1ccccc1)c1ccccc1	x	x	x	x	-8.3%[9.22 µM]	x
CC1CCN(C(=O)c2ncn(C)c2C(=O)N2CCC(C)CC2)CC1	x	x	x	u	x	3.0%

Source: PubChem BioAssay
